Results from PubChem BioAssay.
Results filed as inconclusive are left out. Calls of active or inactive are those of the source.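 How the source made its calls, unless noted: active means growth inhibition above 25% in both replicates, a cutoff set 3 SD above the mean; inconclusive means above 25% in only one replicate; inactive means the rest.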

What was measured:
[1] = Her2 expression decrease, cell viability multiplex – SKBR3 breast tumor cells, AlphaScreen, ATP viability, primary screen (AID 461;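 active means Her2 level under about 52% in both replicate screens, with viability over 70% of control, limit read from the data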;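 on Her2 level: lower value means less Her2 protein in the cells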;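 on viability: percent of carrier control wells set as 100% viability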); details: SKBR3 Her2 protein level, 18-24 h, measured here: SKBR3 viability, ATP luminescence, at 10 µM
[2] = target: Receptor tyrosine-protein kinase erbB-2 (Homo sapiens) (UniProt P04626); assay: as above; details: 18-24 h, at 10 µM, stronger effect = lower value
[3] = reduced viability of SK-BR-3 breast cancer cells – cell-based, 24 h, human, pilot screen (AID 572;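 active means viability at or below 10% of carrier control in both of two separate runs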;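 further: compound exposure lasted between 18 and 24 h rather than exactly 24 h; 100% = carrier-treated control wells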); details: SK-BR-3 viability, CellTiter-Glo luminescence, at 10 µM, stronger effect = lower value
[4] = HUVEC growth inhibition – cell-based, human, primary screen (AID 575;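 active means viability at or below 30% in both replicate assays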;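 further: 100% = median of untreated cell wells with 0.1% DMSO on each plate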); details: HUVEC proliferation, CellTiter-Glo luminescence, 72 h; at 10 µM; stronger effect = lower value
[5] = H69AR cell proliferation blockers – human, duplicate replicates, primary screen (AID 580;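 active means viability at or under a set limit in both replicates, limit being median viability minus 3 SD, cut at about 48% in these data, passing the limit was not always enough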;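 further: 100% = mean luminescence of untreated wells and 0% = no signal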); details: H69AR lung tumor cells viability, ATP luminescence, 72 h; at 10 µM; stronger effect = lower value
[6] = MRP1 drug-resistance reversers in H69AR cells – cell-based, doxorubicin co-treatment, pilot screen (AID 601;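 active means viability loss from added drug above about 55%, and viability with drug at most 40%, in both replicates, limit read from the data, passing the limit was not always enough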); details: CellTiter-Glo, 72 h, at 10 µM; for differential viability (reversal): stronger effect = higher value
[7] = yeast transport mutant growth inhibition pilot in 384-well plates, post-Golgi transport modulator project (AID 636; in the data active means inhibition above about 31%); details: absorbance 615 nm, about 18 h, stronger effect = higher value
[8] = growth suppression of yeast trafficking mutant, preliminary HTS, modulators of trafficking downstream of Golgi apparatus project, 1536-format plate, OD 615 nm (AID 637; in the data active means inhibition above about 30%); details: yeast transport mutant growth, absorbance 615 nm, 18 h; stronger effect = higher value
[9] = S. cerevisiae growth inhibition in permissive medium (OD615), pilot counter-assay for S. cerevisiae lifespan shortening project, permissive growth control (AID 705); details: OD615, 24 h, at 10 µM, stronger effect = higher value
[10] = S. cerevisiae growth inhibition in restrictive medium, OD615, pilot screen, restrictive growth control, yeast lifespan reduction project (AID 706;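 active means growth inhibition above a set limit, 3 SD over mean compound inhibition, in both replicates, cut at about 43% in these data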;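 further: modified DeaD lifespan yeast strain shifted to restrictive glucose medium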); details: OD615, 48 h, at 10 µM, stronger effect = higher value
[11] = doxorubicin toxicity protection in MRP-1 cells – H69AR cells, CellTiter-Glo, duplicate, MRP-1 activator project, pilot screen (AID 807;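 active means viability increase at or above a cutoff of the median across tested compounds plus 3 SD, cut at about 8.5% in these data, passing the limit was not always enough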;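 further: compound pretreatment 18-22 h then 72 h combined with doxorubicin; 0% = doxorubicin alone and 100% = vehicle without doxorubicin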); details: H69AR viability with doxorubicin, CellTiter-Glo luminescence; at 10 µM; stronger effect = higher value
[12] = viability of HCT116 without oncogenic beta-catenin – human colon tumor cells, pilot screen (AID 823;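 active means cell viability at or below a set limit in both duplicate runs, the limit being the all-compound median minus 4 SD, cut at about 23% in these data, passing the limit was not always enough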;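 further: 0% = wells killed by 20 µM Hyamine and 100% = untreated DMSO cell wells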); details: HCT116 beta-catenin knockout viability, CellTiter-Glo, 60 h; at 10 µM; stronger effect = lower value
[13] = viability of PTEN-null HCT116 cells – cell-based, HCT116 clonal line, CellTiter-Glo, pilot screen (AID 824;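 active means viability at or below 27.92% in each of two runs, the all-compound median minus 4 SD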;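 further: 0% = 20 µM Hyamine control and 100% = vehicle cell control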); details: HCT116 PTEN-deleted viability, 60 h, at 10 µM, stronger effect = lower value
[14] = RAM pathway blockade in budding yeast – dse1pr::URA3 reporter, 5-FOA selection, pilot screen (AID 869;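 active means inhibition over a set limit, the all-compound mean plus 3 SD, in both replicate runs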;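 further: 0% = DMSO wells with no growth and 100% = 10 µM 1-NA-PP1 with full growth; RAM network block rescues cells from 5-FOA so hits raise OD615 growth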); details: S. cerevisiae dse1pr::URA3 5-FOA growth, OD615, 2 d; at 10 µM; stronger effect = higher value; strain carries analog-sensitive mutant Cbk1 kinase
[15] = RAM signaling pathway blockade in yeast – S. cerevisiae, Pdr1DBD-CYC8 efflux-inhibited sensitized strain, primary screen (AID 1298;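 active means RAM network inhibition above 8.4% in each of two replicates, 3 SD over the compound average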;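 further: 0% = DMSO untreated cells without growth and 100% = 10 µM 1-NA-PP1 full growth; higher means more yeast growth rescued from 5-FOA killing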); details: S. cerevisiae cbk1-as DSE1-URA3 strain, 5-FOA growth OD615, 2 d; at 50 µM; stronger effect = higher value
[16] = H69AR cells + 2 uM doxorubicin, measured here: viability with 2 uM doxorubicin, stronger effect = lower value
[17] = H69AR cells, compound alone cytotoxicity

Receptor tyrosine-protein kinase erbB-2 (Homo sapiens), sequence (P04626 whole entry, looked up): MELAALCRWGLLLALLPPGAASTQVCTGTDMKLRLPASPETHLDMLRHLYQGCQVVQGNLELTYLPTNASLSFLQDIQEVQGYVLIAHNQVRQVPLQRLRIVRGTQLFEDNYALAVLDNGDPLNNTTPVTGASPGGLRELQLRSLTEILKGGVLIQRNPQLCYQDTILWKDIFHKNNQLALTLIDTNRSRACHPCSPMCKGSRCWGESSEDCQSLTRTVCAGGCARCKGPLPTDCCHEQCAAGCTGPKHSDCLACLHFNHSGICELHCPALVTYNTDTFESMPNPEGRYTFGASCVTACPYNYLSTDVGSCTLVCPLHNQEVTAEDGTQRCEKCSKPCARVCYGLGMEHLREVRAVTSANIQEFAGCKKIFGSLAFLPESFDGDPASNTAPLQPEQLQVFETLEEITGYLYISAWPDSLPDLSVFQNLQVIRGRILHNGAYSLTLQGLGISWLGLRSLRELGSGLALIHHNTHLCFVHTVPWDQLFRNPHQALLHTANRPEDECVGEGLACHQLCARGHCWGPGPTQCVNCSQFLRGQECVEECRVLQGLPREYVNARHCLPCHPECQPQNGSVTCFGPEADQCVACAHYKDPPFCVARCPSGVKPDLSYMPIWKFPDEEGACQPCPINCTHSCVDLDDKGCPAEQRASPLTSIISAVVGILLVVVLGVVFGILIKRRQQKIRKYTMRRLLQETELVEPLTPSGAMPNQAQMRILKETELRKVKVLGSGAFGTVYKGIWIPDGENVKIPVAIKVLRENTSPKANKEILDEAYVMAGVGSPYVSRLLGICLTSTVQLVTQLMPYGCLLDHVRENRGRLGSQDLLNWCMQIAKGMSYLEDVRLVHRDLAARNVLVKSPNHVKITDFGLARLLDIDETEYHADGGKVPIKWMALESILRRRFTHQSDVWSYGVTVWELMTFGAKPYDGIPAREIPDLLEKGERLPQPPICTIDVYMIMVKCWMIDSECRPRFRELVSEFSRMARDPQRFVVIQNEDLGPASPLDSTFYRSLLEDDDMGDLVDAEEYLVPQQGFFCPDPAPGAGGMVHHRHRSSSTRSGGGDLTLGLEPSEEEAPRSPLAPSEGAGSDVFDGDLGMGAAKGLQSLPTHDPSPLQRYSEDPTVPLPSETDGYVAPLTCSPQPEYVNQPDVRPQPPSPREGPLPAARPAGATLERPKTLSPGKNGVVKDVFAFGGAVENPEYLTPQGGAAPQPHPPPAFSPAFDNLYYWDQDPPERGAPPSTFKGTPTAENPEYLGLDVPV

Compound | viability [1] [%] | Her2 level [2] | viability [3] | viability [4] | viability [5] | differential viability (reversal) ([6]; H69AR cells + 2 uM doxorubicin) | viability [6, 16] [%] | viability [6, 17] [%] | inhibition [7] | inhibition [8] | growth inhibition [9] | growth inhibition [10] | viability increase [11] | viability [12] | viability [13] | inhibition [14] | RAM network inhibition [15]
CCC1CCCCN1CCNS(=O)(=O)c1ccc2c(c1)oc(=O)n2C (stereo not drawn) | 91.5 | 84.5% (inactive) | 91.5% (inactive) | 79.8% (inactive) | 85.2% (inactive) | 0.025% (inactive) | 85.1 | 85.2 | -1.28% (inactive) | 0.67% (inactive) | -0.855% (inactive) | -5.11% (inactive) | -2.8% (inactive) | 97.9% (inactive) | 95.1% (inactive) | 2.01% (inactive) | -1.43% (inactive)
CN1CCc2c(sc3c2C(=O)NC(c2cccc(OC(=O)c4cccs4)c2)N3)C1 (stereo not drawn) | 81.5 | 78.5% (inactive) | 81.5% (inactive) | 68% (inactive) | 85.6% (inactive) | -8.95% (inactive) | 94.6 | 85.6 | -5.07% (inactive) | 7.5% (inactive) | 8.64% (inactive) | 11.5% (inactive) | -4.85% (inactive) | 96.3% (inactive) | 93.8% (inactive) | 0.215% (inactive) | 4.47% (inactive)
C=CCSc1nnc(Cc2c(C)[nH]c3ccccc23)o1 | 90.5 | 96% (inactive) | 90.5% (inactive) | 84.7% (inactive) | 92.2% (inactive) | 6.96% (inactive) | 85.3 | 92.2 | -3.87% (inactive) | -2.5% (inactive) | 1.6% (inactive) | 3.4% (inactive) | -0.66% (inactive) | 99.7% (inactive) | 99.5% (inactive) | -0.545% (inactive) | 1.36% (inactive)
Nc1nc(N2CCCCC2)nc(N(c2ccccc2)c2ccccc2)n1 | 107 | 104% (inactive) | 107% (inactive) | 69.3% (inactive) | 70.6% (inactive) | -4.36% (inactive) | 75 | 70.6 | -5.2% (inactive) | -2.33% (inactive) | -12.8% (inactive) | 8% (inactive) | -1.3% (inactive) | 89.5% (inactive) | 87.1% (inactive) | 0.36% (inactive) | 1.36% (inactive)
Cc1ccnc2c(N3C(=O)C4C5C=CC(C5)C4(C)C3=O)cccc12 (stereo not drawn) | 98 | 102% (inactive) | 98% (inactive) | 105% (inactive) | 92.9% (inactive) | 1.47% (inactive) | 91.4 | 92.9 | -3.47% (inactive) | -5.5% (inactive) | -20.2% (inactive) | -11.7% (inactive) | -0.94% (inactive) | 93.3% (inactive) | 95.5% (inactive) | 1.86% (inactive) | -1.63% (inactive)
COc1cccc(NC(=O)CSc2nnc(Cc3cccn3C)n2-c2ccc(F)cc2)c1 | 94.5 | 115% (inactive) | 94.5% (inactive) | 85.7% (inactive) | 78.2% (inactive) | -8.06% (inactive) | 86.2 | 78.2 | -7.73% (inactive) | -8% (inactive) | 0.385% (inactive) | 13.1% (inactive) | -4.32% (inactive) | 88.9% (inactive) | 90.1% (inactive) | 1.09% (inactive) | 6.98% (inactive)
CC(=O)N1c2c(cc(Br)cc2S(=O)(=O)N2CCN(c3ccccn3)CC2)CC1C (stereo not drawn) | 80.5 | 106% (inactive) | 80.5% (inactive) | 64.9% (inactive) | 86.6% (inactive) | -3.56% (inactive) | 90.2 | 86.6 | -1.05% (inactive) | 24.6% (inactive) | 6.66% (inactive) | 1.97% (inactive) | 1.49% (inactive) | 99.1% (inactive) | 95.6% (inactive) | 0.77% (inactive) | 0.3% (inactive)
Cc1cccc(NC(=O)CS(=O)(=O)c2cn(C)c3ccccc23)c1 | 98 | 95.5% (inactive) | 98% (inactive) | 105% (inactive) | 90.6% (inactive) | -1.36% (inactive) | 92 | 90.6 | -3.47% (inactive) | -0.98% (inactive) | 1.62% (inactive) | -12% (inactive) | -3.05% (inactive) | 97.1% (inactive) | 92.6% (inactive) | 1.98% (inactive) | 4.28% (inactive)
CCOC(=O)N1CCC(NC(=O)c2ccc(CS(=O)(=O)c3c(Cl)cccc3Cl)o2)CC1 | 84.5 | 90% (inactive) | 84.5% (inactive) | 95.8% (inactive) | 104% (inactive) | 6.95% (inactive) | 96.6 | 104 | 2.31% (inactive) | 0.83% (inactive) | -12.4% (inactive) | -27.1% (inactive) | -1.87% (inactive) | 106% (inactive) | 93.5% (inactive) | 1.53% (inactive) | 2.82% (inactive)
